Source: PubChem BioAssay (Tox21)
Values without a mark were called inactive. Results filed as inconclusive are left out. A call without a number means that no potency is given here. The source made the active and inactive calls. Unless noted, calls follow the shape of the dose curve; as a rule, active = well fitted curve in the direction sought with a large enough effect in the repeat runs; inconclusive = weak or mixed curves; inactive = no such curve, though single readings can be large; an effect the other way counts as inactive or inconclusive.

Legend:
[1] = qHTS assay to identify small molecule antagonists of the estrogen related receptor signaling pathway with the pleiotropic PPARgamma coactivator (PGC) from Tox21 10K library (AID 1224841; call rule not given here; also: actives are mostly falling curves and most rising ones were filed inactive; nearly all actives have a fitted effect of over 50% in size)
Outline: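 In the PGC/ERR line, DMSO solutions of test chemicals are pin-delivered to 2,000 cells/well six hours after dispensing. Following eighteen hours' incubation, One-Glo reagent is added and luminescence recorded.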

[2] = qHTS assay to identify small molecule agonists of the estrogen related receptor signaling pathway with the pleiotropic PPARgamma coactivator (PGC) from Tox21 10K library (AID 1224842); also: nearly all actives have a fitted effect of over 15% in size; also: potency is read from the fitted curve at half-maximal effect
Outline: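 Luminescence from One-Glo (30 min, room temperature) measured after PGC/ERR cells had 18 h at 37 C with pinned compound (23 nL in DMSO). Cells had been seeded at 2,000 per well and pre-incubated 6 h.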

[3] = biological target: Thyrotropin receptor (Homo sapiens) (UniProt P16473); experiment: qHTS assay to identify small molecule agonists of the thyroid stimulating hormone receptor (TSHR) signaling pathway (AID 1224843; calls by dose curve; also: nearly all actives have a fitted effect of over 45% in size)
Outline: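 A cell-based cAMP HTRF format was run in TSHR-transfected HEK293 cells, 800 per well. Treatment: 30 min, room temperature. Detection: 1 h with labelled cAMP and anti-cAMP cryptate. Concentration-response over 15 points, three replicates.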

[4] = qHTS assay to identify small molecule agonists of the hypoxia (HIF-1) signaling pathway - cell viability counter screen (AID 1224844; calls by dose curve; also: nearly all actives have a fitted effect of over 50% in size)
Outline: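 Same wells as the HIF-1 reporter screen; ME-180 cells carrying HRE-bla, 17 hr treatment at 37C; CellTiter-Glo luminescence read after 30 min at room temperature.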

[5] = qHTS assay to identify small molecule agonists of H2AX (AID 1224845; active = well fitted activation curve with a large enough effect in the signal ratio in the repeat runs, not every such curve was filed as active; the % refers to the signal ratio)
Outline: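 Phospho-H2AX Ser139 measured by HTRF (ex 320 nm; em 665 and 620 nm) after 24 hr antibody incubation. Compounds, 15 concentrations, 0.76% DMSO, were applied to CHO-K1 cells for 3hr at 37C before lysis.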

[6] = qHTS assay to identify small molecule agonists of the hypoxia (HIF-1) signaling pathway (AID 1224846; active = well fitted activation curve with a large enough effect in the signal ratio in the repeat runs, not every such curve was filed as active; the % refers to the signal ratio)
Outline: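 In ME-180 cells bearing an HRE-bla construct, 17 h treatment with DMSO-dissolved compounds at 37C was followed by CCF4-AM loading to quantify reporter induction.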

[7] = qHTS assay to identify small molecule agonists of H2AX - cell viability counter screen (AID 1224847; calls by dose curve;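 also: wild-type CHO-K1 cells; top concentration of the series differs between compounds; nearly all actives have a fitted effect of over 30% in size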)
Outline: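 Counter-screen for viability: CellTiter-Glo ATP luminescence read after 3 h compound treatment (15-point titration, 0.76% DMSO final) of CHO-K1 cells at 37C, with 30 min room-temperature reagent incubation.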

[8] = qHTS assay to identify small molecule antagonists of the estrogen related receptor (ERR) signaling pathway from Tox21 library (AID 1224848); also: nearly all actives have a fitted effect of over 50% in size
Outline: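 ERR cell line, 2,000 cells/well. 6 h settle, then compound (DMSO) added; 18 h at 37 C; ONE-Glo luminescence after 30 min RT.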

[9] = qHTS assay to identify small molecule agonists of the estrogen related receptor (ERR) signaling pathway from Tox21 library (AID 1224849; calls by dose curve; also: nearly all actives have a fitted effect of over 15% in size); conditions: ERR reporter cell line, ONE-Glo luciferase, 18 h; at 92.4 µM (top of the series) unless noted
Outline: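 Reporter cells (ERR, NTP source) treated with Tox21 10K compounds 18 h, 37 C. Readout: ONE-Glo luminescence, 30 min RT.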

[10] = qHTS RealTime-Glo MT Cell Viability Assay in HepG2 cells - 24 hour (AID 1224867); also: nearly all actives have a fitted effect of over 50% in size
Outline: (§1)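 Viability was tracked continuously by NanoLuc luminescence from prosubstrate reduced by living HepG2 cells, at successive time points over 40 h of compound exposure. Cells with reagent were preincubated 5 h at 37 °C before compound addition.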

[11] = qHTS RealTime-Glo MT Cell Viability Assay in HepG2 cells - 40 hour (AID 1224870); also: nearly all actives have a fitted effect of over 50% in size
Outline: (§2)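 Real-time viability: cells seeded at 600 per well together with NanoLuc and cell-permeant prosubstrate, compounds added after 5 h incubation. Luminescence tracked at 0, 8, 16, 24, 32 and 40 h of exposure.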

[12] = A CellTox Green Cytotoxicity Assay to monitor cytotoxicity in HEK293 cells - 40 hour (AID 1224871); also: nearly all actives have a fitted effect of over 45% in size
Outline: (§3)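 Homogeneous no-lysis format: HEK293 cell suspension mixed with CellTox Green reagent, seeded, incubated 5 h at 37 C/5% CO2, then dosed by pintool with compound in DMSO.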

[13] = qHTS RealTime-Glo MT Cell Viability Assay in HEK293 cells - 16 hour (AID 1224872)
Outline: (§4)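 Viability tracked continuously by luminescence as live cells reduce a prosubstrate for NanoLuc; HEK293 cells preincubated 5 h, compound-treated at 37 C, and read at 0, 8, 16, 24, 32 and 40 h.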

[14] = qHTS RealTime-Glo MT Cell Viability Assay in HepG2 cells - 8 hour (AID 1224873); also: nearly all actives have a fitted effect of over 55% in size
Outline: as §2

[15] = qHTS RealTime-Glo MT Cell Viability Assay in HEK293 cells - 40 hour (AID 1224874); conditions: RealTime-Glo luminescence, stronger effect = lower value; also: nearly all actives have a fitted effect of over 50% in size
Outline: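 Measured as luminescence from the same continuously cultured HEK293 wells at successive time points (0, 8, 16, 24, 32, 40 h) after compound addition. Reagent present from seeding; dosing at 5 h; incubation 37 C.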

[16] = A CellTox Green Cytotoxicity Assay to monitor cytotoxicity in HEK293 cells - 24 hour (AID 1224875); also: nearly all actives have a fitted effect of over 45% in size
Outline: as §3

[17] = A CellTox Green Cytotoxicity Assay to monitor cytotoxicity in HepG2 cells - 16 hour (AID 1224876); also: nearly all actives have a fitted effect of over 45% in size
Outline: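 Fluorescent DNA-binding dye, 600 HepG2 cells/well, 5 h preincubation then compound in DMSO; same plates read at 0–40 h, 37 C.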

[18] = qHTS RealTime-Glo MT Cell Viability Assay in HepG2 cells - 32 hour (AID 1224877); also: nearly all actives have a fitted effect of over 55% in size
Outline: as §1

[19] = qHTS RealTime-Glo MT Cell Viability Assay in HEK293 cells - 32 hour (AID 1224868)
Outline: as §4

[20] = A CellTox Green Cytotoxicity Assay to monitor cytotoxicity in HEK293 cells - 0 hour (AID 1224869); also: nearly all actives have a fitted effect of over 50% in size
Outline: as §3

Sequence of Thyrotropin receptor (Homo sapiens) (P16473 whole entry, looked up): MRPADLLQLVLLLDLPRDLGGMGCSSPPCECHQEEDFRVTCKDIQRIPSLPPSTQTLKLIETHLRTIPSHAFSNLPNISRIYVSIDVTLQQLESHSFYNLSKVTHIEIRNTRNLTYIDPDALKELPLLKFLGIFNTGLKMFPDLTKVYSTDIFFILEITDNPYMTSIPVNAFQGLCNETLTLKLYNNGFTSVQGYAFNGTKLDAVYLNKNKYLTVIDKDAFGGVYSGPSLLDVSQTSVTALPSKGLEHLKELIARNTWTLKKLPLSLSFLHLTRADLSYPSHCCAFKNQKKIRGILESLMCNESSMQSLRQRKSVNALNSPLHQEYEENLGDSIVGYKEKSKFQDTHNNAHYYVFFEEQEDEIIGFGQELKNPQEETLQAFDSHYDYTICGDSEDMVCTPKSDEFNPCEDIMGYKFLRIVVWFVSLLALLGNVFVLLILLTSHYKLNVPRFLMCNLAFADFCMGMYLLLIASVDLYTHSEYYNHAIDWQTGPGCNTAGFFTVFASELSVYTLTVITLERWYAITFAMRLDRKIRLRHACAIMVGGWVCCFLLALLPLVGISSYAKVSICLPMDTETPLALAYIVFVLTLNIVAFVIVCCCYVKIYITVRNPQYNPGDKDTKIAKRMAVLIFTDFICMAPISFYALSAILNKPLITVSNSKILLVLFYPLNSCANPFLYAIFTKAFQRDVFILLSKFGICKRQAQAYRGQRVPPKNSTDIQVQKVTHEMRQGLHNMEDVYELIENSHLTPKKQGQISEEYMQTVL

Row | SMILES | Potency [1] | Potency [2] | Potency [3] | outcome [4] | outcome [5] | outcome [6] | outcome [7] | outcome [8] | activity change, positive = activation [9] | outcome [10] | outcome [11] | Potency [12] | outcome [13] | outcome [14] | max response [15] [%] | Potency [16] | Potency [17] | outcome [18] | outcome [19] | outcome [20]
1 | C=CCn1cc[n+](C)c1 | inactive | inactive | inactive | inactive | inactive | inactive | inactive | inactive | 5.14% | inactive | inactive | inactive | inactive | inactive | -3.76 | inactive | inactive | inactive |  | 
2 | CCCCC(CC)COC(=O)CC#N (stereo not given) | inactive | inactive | inactive | inactive | inactive | inactive | inactive | inactive | -0.23% | inactive | inactive | inactive | inactive | inactive | 0.0288 | inactive | inactive | inactive | inactive | inactive
3 | CCCC(C)C(O)CC (stereo not given) | inactive | inactive | inactive | inactive | inactive | inactive | inactive | inactive | -0.957% | inactive | inactive | inactive | inactive | inactive | 14.3 |  | inactive | inactive | inactive | inactive
4 | C=COCCCCO | inactive | inactive | inactive | inactive | inactive | inactive | inactive |  | -29.3% | inactive | inactive | inactive |  | inactive |  | inactive | inactive | inactive |  | inactive
5 | NC(=O)CC[C@@H](N)C(=O)O | inactive | inactive | inactive | inactive | inactive | inactive |  | inactive | 1.56% [at 42.5 µM] | inactive | inactive | inactive | inactive | inactive | 8.04 | inactive | inactive | inactive | inactive | 
6 | CC(=O)Nc1ccc(OCCOCCOc2ccc(NC(C)=O)cc2)cc1 | inactive | inactive | inactive | inactive | inactive | inactive | inactive |  | -16.6% [at 42.5 µM] | inactive | inactive | inactive | inactive | inactive | -1.67 | inactive | inactive | inactive | inactive | inactive
7 | C[C@]12C=CC(=O)C=C1[C@@H](F)C[C@@H]1[C@@H]2[C@@H](O)C[C@@]2(C)[C@H]1CC[C@]2(O)C(=O)CO | inactive | 6.68 µM (active) | inactive | inactive | inactive | inactive | inactive | inactive | -4.03% [at 42.5 µM] | inactive | inactive | inactive |  | inactive | -0.454 | inactive | inactive | inactive | inactive | inactive
8 | Cc1ccc(N)nc1 | inactive | inactive | inactive | inactive | inactive | inactive | inactive | inactive | 3.66% | inactive | inactive | inactive |  | inactive | 0.353 | inactive | inactive | inactive |  | inactive
9 | N=C(N)N | inactive | inactive | inactive | inactive | inactive | inactive | inactive | inactive | 0.947% [at 42.5 µM] | inactive | inactive | inactive | inactive | inactive | -0.588 |  | inactive | inactive | inactive | 
10 | Cc1ccc(O)c(C(=O)c2ccccc2)c1 | inactive |  | inactive | inactive | inactive | inactive |  | inactive | -3.28% | inactive | inactive | inactive | inactive | inactive | -5.5 | inactive | inactive | inactive |  | 
11 | CC(=O)c1ccc2ccc3ccccc3c2c1 | inactive | inactive | inactive | inactive |  | inactive |  | inactive | 8.72% | inactive | inactive |  |  | inactive |  | inactive | inactive | inactive |  | inactive
12 | CN(C)c1cc(NC(=O)CNC(C)(C)C)c(O)c2c1C[C@H]1C[C@H]3[C@H](N(C)C)C(=O)C(C(N)=O)=C(O)[C@@]3(O)C(=O)C1=C2O | inactive |  |  | inactive |  | inactive |  | inactive | 1.19% [at 42.5 µM] | inactive | inactive | inactive | inactive | inactive |  | inactive | inactive | inactive | inactive | inactive
13 | CO/N=C(\C(=O)O)c1csc(NC(=O)CCl)n1 | inactive | inactive |  | inactive | inactive | inactive | inactive | inactive | 4.95% [at 42.5 µM] | inactive | inactive |  | inactive | inactive | 0.384 | inactive | inactive | inactive | inactive | inactive
14 | O=c1[nH]c(=O)c2cn[nH]c2[nH]1 | inactive | inactive |  | inactive | inactive | inactive |  |  | -22.5% | inactive | inactive | inactive | inactive | inactive | -0.927 |  | inactive | inactive | inactive | inactive
15 | CCCCCCCC(=O)N(C)C | inactive | inactive |  | inactive | inactive | inactive | inactive | inactive | 2.8% | inactive | inactive | inactive |  | inactive | 4.49 | inactive |  | inactive | inactive | 
